# Experimental data as given in PubChem BioAssay (NCI).
# About 83,000 compounds went through this panel and 20% of them were active in at least one assay; those are over-represented in the sample as a whole.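 Assay: single dose, 48 h. Readout: percent growth (0 = no net growth; negative = cell death). Active: <10.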 Unmarked numbers belong to inactive results. Calls of active or inactive are those of the source.
# Experiments:
# Assay in all cases: NCI-60 one-dose screen, 48 h (100 = growth as untreated, 0 = no growth, -100 = all killed)
# SK-MEL-2 melanoma = settings: 10 µM unless noted
# EKVX NSCLC = settings: 10 µM
# SN12C renal = settings: 10 µM unless noted
# UO-31 renal = settings: 10 µM unless noted
# TK-10 renal = settings: 10 µM unless noted
# ACHN renal = settings: 10 µM unless noted
# CAKI-1 renal = settings: 10 µM unless noted
# CCRF-CEM leukemia = settings: 10 µM
# MOLT-4 leukemia = settings: 10 µM unless noted
# SR leukemia = settings: 10 µM unless noted
# RPMI-8226 leukemia = settings: 10 µM unless noted
# OVCAR-8 ovarian = settings: 10 µM unless noted
# OVCAR-5 ovarian = settings: 10 µM unless noted
# OVCAR-4 ovarian = settings: 10 µM unless noted
# SK-OV-3 ovarian = settings: 10 µM unless noted
# IGROV1 ovarian = settings: 10 µM unless noted
# OVCAR-3 ovarian = settings: 10 µM unless noted
# HS 578T breast = settings: 10 µM unless noted
# NCI/ADR-RES ovarian = settings: 10 µM unless noted
# A498 renal = settings: 10 µM unless noted
SMILES,growth (SK-MEL-2 melanoma),growth (EKVX NSCLC),growth (SN12C renal) [%],growth (UO-31 renal),growth (TK-10 renal),growth (ACHN renal),growth (CAKI-1 renal),growth (CCRF-CEM leukemia),growth (MOLT-4 leukemia),growth (SR leukemia),growth (RPMI-8226 leukemia),growth (OVCAR-8 ovarian) [%],growth (OVCAR-5 ovarian) [%],growth (OVCAR-4 ovarian),growth (SK-OV-3 ovarian) [%],growth (IGROV1 ovarian),growth (OVCAR-3 ovarian),growth (HS 578T breast),growth (NCI/ADR-RES ovarian),growth (A498 renal)
O=C(/C=C\c1ccccc1Cl)c1ccccc1,128%,96.4%,102,71.5%,111%,92.5%,90.8%,-16.3% (active),91.8%,67.6%,66%,104,89.8,89.8%,107,111%,99.5%,111%,101%,
O=C1c2ccccc2CCc2ccccc21,102%,89.4%,96.7,84%,99.3%,102%,90.5%,91.8%,111%,104%,108%,99.3,93.7,104%,,93%,103%,105%,101%,
Nc1cc(N)c2nc(NCCc3ccc(Cl)c(Cl)c3)cnc2c1,54.9%,28.6%,16.5,55.8%,98.6%,62.6%,133%,-63.3% (active),,-69.7% (active),-48.9% (active),32.6,31,-96.7% (active),88.8,21.3%,-43.4% (active),62.1%,89.6%,88.2%
COc1ccc(C(O)(c2ccccc2)C(C(=O)O)c2ccccc2)cc1 (centres undefined),104%,111%,100,81.6%,105%,106%,102%,102%,102%,103%,95.5%,107,102,98%,102,104%,114%,114%,108%,
CCC(C)(C)c1ccc(OCCCCCCN2CCN(c3ccc(C)c(Cl)c3)CC2)cc1,104%,83%,92.3,64.5%,110%,91.3%,77.7%,-43.1% (active),98.3%,71.8%,59.7%,98.7,97.6,74.5%,98,,58.3%,,85%,
Cc1c(CN(C)C)cc(C(C)C)cc1C(C)C,107%,106%,96.9,108%,94.9%,112%,103%,,,,94.5%,106,115,98.8%,112,119%,120%,124%,104%,94.8%
COc1ccc(Cn2cc3c(c2-c2ccc(O)cc2)CCc2cnoc2-3)cc1,43.7%,28.3%,40.8,35.4%,72.8%,34.1%,15.3%,14.1%,,11.5%,26.6%,34.9,41.2,48.4%,12,19.7%,-14.7% (active),5.28% (active),-1.58% (active),-1.96% (active)
C=C[C@]1(C)C=C2C(=O)[C@@]3(O)OC[C@@]4(CCCC(C)(C)C43O)C2(O)C(O)C1 (some centres undefined),-0.387% (active),91.2%,93.2,33.8%,-68.2% (active),3.59% (active),10.8%,,78%,-14.4% (active),15.2%,58.3,120,24.4%,104,107%,16.3%,90.3%,60.9%,99.4%
COc1cc2oc(-c3ccc(NC(=O)c4ccccc4)cc3)cc(=O)c2c(OC)c1OC,92.1%,90.8%,83.7,88.7%,91.8%,83.5%,96.8%,82.2%,,,73.7%,77.9,86.6,64.6%,101,84.2%,92.9%,80.7%,89.4%,90.9%
Cc1c(C(N)=O)sc2c1c(=O)n(Cc1ccccc1)c1nnc(S(C)(=O)=O)n21,80.6%,98%,80.3,85.6%,93.1%,100%,86.5%,,,,,,135,64.5%,103,106%,79.6%,87.5%,100%,95.5%
OC(c1ccccc1)(c1ccccc1)C(F)(F)F,97.7%,102%,94.9,98.1%,95.7%,94.8%,97.8%,84.7%,102%,85.3%,,112,93.9,122%,103,115%,,,106%,
COc1ccc(/C(=C(\c2ccccc2)[N+](=O)[O-])c2ccc(OCCN3CCCC3)cc2)cc1,79.4%,96.9%,83.4,28.1%,80.4%,75.4%,76.9%,67.6%,71.9%,21.8%,37%,92.6,75.3,81.8%,99,,100%,,84.3%,
COc1ccc(Oc2[nH]n(C3=Nc4ccccc4Sc4ccccc43)c(=O)c2C#N)cc1,101%,94.4%,102,87.9%,108%,89.5%,92.4%,92.8%,107%,130%,91.2%,96.2,116,112%,95.5,91.6%,91.8%,,87%,
CC[C@@H](C)/C=C(C)/C=C/C(=O)c1c(O)c(-c2ccc(OC(=O)[C@@]34CC[C@@](C)(C(=O)O3)C4(C)C)cc2)cn(O)c1=O,17.8%,22.3%,30.4,-26.4% (active),44.9%,9.64% (active),-27% (active),,,,,20.4,55.7,,28.3,-18.6% (active),30.1%,57.2%,3.91% (active),49.8%
N#CC1=C(N2CCOCC2)NC2c3ccccc3Sc3ccccc3N2C1=N (centres undefined),108%,92.8%,103,72.9%,96.9%,91.5%,94%,82.7%,120%,119%,106%,98.7,109,109%,81.7,79.1%,103%,,89.9%,
Oc1ccc2ccccc2c1/C=N\Nc1ccccn1,19.3%,-6.82% (active),22.4,-24.7% (active),58.3%,6.56% (active),-26.4% (active),8.91% (active),5.28% (active),8.32% (active),25.2%,14.5,65.3,8.67% (active),19.8,-4.78% (active),5.04% (active),,0.917% (active),
Cc1c(Cc2ccccc2)c(=O)oc2c(C)c(OCC(=O)n3nc(C#N)cc3N)ccc12,98.9%,97.7%,102,75.6%,123%,93.6%,,99.6%,98.5%,90.3%,100%,102,104,93%,93.8,103%,104%,99.2%,102%,126%
CCCCCc1ccnc(CC(=O)c2ccc(OC)cc2)c1,98.2%,92.5%,91.8,79.6%,82%,93.2%,104%,87.8%,98.7%,91.5%,76.7%,86.1,89.7,76.5%,92.5,,93.7%,107%,108%,
